This is a sample that favours compounds with a hit; in the whole collection about 6.4% have one here.
KinaseGlo FLuc: Counterscreen for Luciferase (Kinase-Glo TM) Inhibition | Luciferin 4-monooxygenase (Photuris pensylvanica), Q27757 | Kinase-Glo luciferase, ATP luminescence, 8 min | Potency, µM (doses to about 38.3 µM), for the others: top-dose activity change, negative = inhibition, hits mostly inhibitors | 0.28% of 200,000 active | AID 1379, 2008; also: nearly all actives have a fitted effect of over 60% in size
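Kinase-Glo luciferase light output from ATP and luciferin was measured with 10 uM ATP, within the enzyme's linear range. Buffer: 50 mM imidazole pH 7.2, 50 mM KCl, 7 mM MgCl2, 0.01% Tween 20, 0.05% BSA; luminescence read after 8 min at ambient temperature.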
VP16 counter: VP16 counterscreen qHTS for inhibitors of ROR gamma transcriptional activity; Potency, µM (highest dose often 53.6 µM), without a hit: at the top dose activity, negative = inhibition, most hits filed as inhibitors; 3.5% of 310,000 active; Drosophila S2 Gal4-VP16 UAS-luciferase, luminescence, 20 h;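 also: Gal4-VP16 expression switched on by copper sulfate through the metallothionein promoter; nearly all actives have a fitted effect of over 50% in size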
RORg inh: qHTS for inhibitors of ROR gamma transcriptional activity; Drosophila S2 Gal4-RORgamma UAS-luciferase reporter, 20 h; Potency, µM (series often up to 53.6 µM), for the others: top-dose activity change, negative = inhibition, most hits filed as inhibitors; 5.4% of 310,000 active; AID 2551, 2010; also: nearly all actives have a fitted effect of over 60% in size
Target sequence (P51450 whole entry, looked up, the tested form may be a part): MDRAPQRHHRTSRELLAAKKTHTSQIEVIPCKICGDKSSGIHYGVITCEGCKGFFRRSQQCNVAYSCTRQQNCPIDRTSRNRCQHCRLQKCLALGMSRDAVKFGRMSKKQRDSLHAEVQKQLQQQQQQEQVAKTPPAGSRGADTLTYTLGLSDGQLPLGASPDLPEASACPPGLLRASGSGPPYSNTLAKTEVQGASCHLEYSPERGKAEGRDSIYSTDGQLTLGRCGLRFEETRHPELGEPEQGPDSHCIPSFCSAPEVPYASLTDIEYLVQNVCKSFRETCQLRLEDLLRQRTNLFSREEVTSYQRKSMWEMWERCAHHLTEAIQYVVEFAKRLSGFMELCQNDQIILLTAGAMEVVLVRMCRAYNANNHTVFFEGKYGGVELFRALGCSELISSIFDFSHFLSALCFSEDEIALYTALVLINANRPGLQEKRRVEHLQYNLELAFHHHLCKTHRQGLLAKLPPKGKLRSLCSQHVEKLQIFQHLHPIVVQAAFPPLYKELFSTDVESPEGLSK
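Drosophila S2 cells stably expressing Gal4-DBD/mouse RORγ fusion under metallothionein promoter plus UAS-luciferase; compound 1 h, then 700 uM CuSO4 induction for 20 h at ambient temperature; inhibition read as reduced luminescence.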
* = called active by the depositor; u = inconclusive; x = no result given; [ ] = dose if it differs, or a comment. Calls follow the shape of the dose curve; as a rule, active = well fitted curve in the direction sought with a large enough effect; inconclusive = small, poorly fitted or top-dose-only effect, or another doubt; inactive = no such curve, though single readings can be large; an effect the other way counts as inactive or inconclusive. % is scaled to controls: 0 for no effect and ±100 for the full control effect; potency is read from the fitted curve at half-maximal effect.

SMILES | KinaseGlo FLuc | VP16 counter | RORg inh
CCOC(=O)CCN1C(=O)[C@H]2[C@H]3[C@H](O)[C@H](O)C/C(=N/NC(=O)OCc4ccc(OC)cc4)[C@@H]3CC[C@@H]2C1=O | x | -11%[10 µM] | -2%[10 µM]
CCOc1ccc(Nc2ncnc3c2cnn3-c2ccccc2)cc1 | 5% | 4% | u
Cc1cccc(N(Cc2cc(=O)[nH]c3ccccc23)C(=O)CCl)c1 | x | u | 18µM*
Nn1cnc2c(c1=O)C1(CCCCC1)Cc1ccccc1-2 | -1% | -2% | 26%
COC(=O)c1cc(C)sc1NC(=O)CN1CCN(C(=O)C2CCCO2)CC1 (stereo not given) | x | u | 10µM*
CCN(CC)C(=O)CSC(Nc1ccc(F)cc1)=C(C#N)C#N | x | -2% | 2%
C/C(=N/NC(=O)c1cc(C(C)C)[nH]n1)c1cccs1 | -18% | -47% | u
O=C(CCCOc1ccc(Cl)cc1)N1CCOCC1 | 0% | 24% | 19%
Nc1n[nH]c2c1C1(CCCC1)Cc1ccccc1-2 | 1% | -11% | u
Cc1ccc(NC2=C(Cl)C(=O)OC2OC(=O)c2ccco2)cc1 (stereo not given) | -5% | -19% | 11µM*
COC(=O)c1[nH]c2ccccc2c1NC(=O)c1ccccc1[N+](=O)[O-] | 1% | -6% | 18%
COc1ccc(N(C)C(=O)c2cc3c(s2)-c2c(C)cccc2OC3)c(OC)c1 | x | -2% | 19%
COc1ccc(-c2csc(NC(=O)c3ccccc3NS(=O)(=O)c3ccc(F)c(F)c3)n2)cc1 | 0% | 4µM* | 5.6µM*
O=C(NNC(=S)Nc1ccccc1Cl)c1ccccc1 | x | -22% | 13µM*
O=C1CSC(c2cn(-c3ccccc3)nc2-c2cc3ccccc3o2)N1Cc1ccccc1 (stereo not given) | 1% | 14% | 1%
CCN(CC)c1ccc(-c2n[nH]c(=S)n2-c2ccccc2C)cc1 | -2% | -14% | u
Cc1ccc(NC(=O)c2cc(=O)[nH]c3ccccc23)cc1C | x | -4% | -2%
Cc1ccc(C)c(NC(=O)NCc2ccc(Cl)cc2)c1 | 0%[7.66 µM] | x | x
COc1ccc(/C=N/NC(=O)c2ccc(O)cc2O)cc1CSc1ccccn1 | -3% | 2µM* | 0.089µM*
S=C(NCc1ccccc1)NNc1nc2ccccc2[nH]1 | 0% | -9% | 4.5µM*
Cc1onc(-c2ccccc2)c1C(=O)Nc1sc2c(c1C#N)CCC2 | -1% | 0% | 17%
Cn1c(=O)[nH]c(=O)c2c1nc(N1CCOCC1)n2CC(=O)c1ccccc1 | 3% | -3% | 2%
COCC(=O)Nc1nc(-c2ccc(-c3ccccc3)cc2)cs1 | x | 16% | 5%
COc1cccc(/C=N/NC(=O)N/N=C/c2cccc(OC)c2O)c1O | x | 4% | -23%
NS(=O)(=O)c1ccc(CCNC(=O)CSc2nc3ccsc3c(=O)n2CC(=O)O)cc1 | 3% | -6% | -62%
SMILES | KinaseGlo FLuc | VP16 counter | RORg inh
COc1c(Cl)cc(Cl)cc1/C=C/C(=O)c1ccc(NC(=O)c2cccs2)cc1 | -1% | u | u
COc1cc(OC)c(OC)cc1/C=N/NC(=S)NCC1CCCO1 (stereo not given) | 2% | 14µM* | 6.3µM*
Cc1cc(OCCCCn2ccnc2)cc(C)c1Cl | 0% | -24% | 13µM*
Cc1nc(N2CCOCC2)c2oc3ccccc3c2n1 | 1% | -3% | -23%
COCCNC(=S)N(CCc1c(C)[nH]c2ccc(OC)cc12)Cc1ccco1 | x | 15% | 14%
Cc1cc2c(cc1C)C(c1ccccc1OC(C)C)CC(=O)N2 (stereo not given) | x | 3% | 11%
CC(=O)c1ccc(-c2nnc(CCC(=O)N(C)Cc3c(C)nc4ccccn34)o2)s1 | x | -4% | 14%
Cc1ccn2cc(-c3ccc(O)c(O)c3)nc2c1 | x | 13µM* | -39%
COc1ccc(/C(O)=C(\C#N)c2nc3ccccc3n2C)cc1OC | -6% | 18µM* | 7.1µM*
CCc1ccc2[nH]c(C(=O)Nc3ccc4c(c3)OCO4)cc2c1 | x | 1% | 2%
COC(=O)C1=C(C)N(Cc2cccnc2)C(=O)/C1=C\c1sccc1C | -1% | 5% | -3%
COc1ccc(Nc2nnc(SCC3CCCCO3)s2)cc1 (stereo not given) | 2% | 7% | 25%
Cc1cccc(C(=O)Nc2ccc(C(=O)/C=C/c3ccncc3)cc2)c1 | x | 13µM* | u
COc1cc(C2NC(=S)NC3=C2CCc2ccccc23)cc(OC)c1OC (stereo not given) | 0% | 10µM* | 5.6µM*
COc1ccc(Oc2ncc3nc(-c4cc(F)cc(F)c4)c(=O)n(C[C@H]4CCCO4)c3n2)cc1 | x | -1% | 19%
COC(=O)c1ccc(-n2c(C)cc(/C=N/Nc3nc(C)cc(=O)[nH]3)c2C)cc1 | x | -16% | u
S=C(NCCc1ccc(Cl)cc1)NC1CCCC1 | 0% | 6.3µM* | 2µM*
COc1ccc(/C=N/Nc2nnc(-c3ncc[nH]3)c3ccccc23)cc1 | -26% | 4.5µM* | 2.8µM*
Cc1ccc(C(=O)N/C(=C\c2ccc(-c3ccccc3[N+](=O)[O-])o2)C(=O)NCCCN(C)C)cc1 | x | 9% | -43%
COc1ccc(C2C=C(C34CC5CC(CC(C5)C3)C4)NC(=S)N2)cc1 (stereo not given) | 0% | 1.6µM* | 0.79µM*
COc1ccc(Cn2c(=O)sc3ccccc3c2=O)cc1 | -2% | -7% | 10%
Cc1cccc(NS(=O)(=O)c2cc(C(=O)N3CCOCC3)ccc2Cl)c1 | -6% | -19% | 18%
S=c1[nH]nc(-c2ccncc2)n1/N=C/C=C/c1ccccc1 | x | -5% | 2.8µM*
CN1CCC(Nc2ncc3ncnc(Nc4ccc(F)c(Cl)c4)c3n2)CC1 | -3%[39.9 µM] | -6% | 7%
COc1ccc(CNC(=S)NC2CCCCC2)cc1 | x | 13µM* | 7.1µM*
SMILES | KinaseGlo FLuc | VP16 counter | RORg inh
CCOC(=O)[C@]1(C(NC(=O)OC)c2ccccc2)CCCC1=O (stereo not given in full) | x | -1%[10 µM] | -4%[10 µM]
O=C1c2cccc3cccc(c23)C(=O)N1c1nccs1 | -1% | -4% | 8%
COC(=O)c1cc(CNC(=O)CCCSc2ccccc2)ccc1OC | x | 11% | 17%
COc1ccc(C(=O)Nc2ccc(C(=O)Nc3nccs3)cc2)cc1[N+](=O)[O-] | 3% | 0% | -2%
CC(C)CC(=O)Nc1ncc([N+](=O)[O-])s1 | x | u | 44%
COc1cc(C(=O)N/N=C/c2ccccn2)cc(OC)c1OC | -2% | -8% | u
CCOC(=O)c1c(S(=O)(=O)N2CCCCC2C)c(C)n(C)c1C (stereo not given) | x | -5% | -7%
CC1=C(c2ccccc2)C(=S)NC(C)(C)C1 | x | 7.1µM* | 2.5µM*
CCc1nnc(NC(=O)c2nc(S(=O)(=O)Cc3ccc(C)cc3)ncc2Cl)s1 | x | 11µM* | 16µM*
NC(=O)C1CC(=O)N(c2ccc(OCc3ccccc3Cl)cc2)C1 (stereo not given) | -4% | -5% | -1%
COc1ccc(CN(C)Cc2nc(Cc3cccc(F)c3)no2)c2cccnc12 | -4% | 7.1µM* | u

Source: PubChem BioAssay
